Assay results reported in PubChem BioAssay (NCATS).
Records with an inconclusive call do not appear. Activity calls are given as the source filed them. Unless noted, the call rests on the fitted dose curve.

Legend:
[1] = qHTS for Inhibitors of the Functional Ribonucleoprotein Complex (vRNP) of Lassa (LASV) Arenavirus: LASV Primary Screen - GLuc reporter signal (AID 1347082; calls by dose curve; tested in HEK293 reporter line; further: nearly all actives have a fitted effect of over 60% in size); details: LASV minigenome vRNP, Gaussia luciferase reporter; series mostly up to 57.5 µM
[2] = qHTS for Inhibitors of the Functional Ribonucleoprotein Complex (vRNP) of Lassa (LASV) Arenavirus: Viability assay - alamar blue signal for LASV Primary Screen (AID 1347083; calls by dose curve; tested in HEK293 reporter line; further: nearly all actives have a fitted effect of over 80% in size); details: cell viability, alamar blue fluorescence (LASV minigenome counter-screen); series mostly up to 57.5 µM
[3] = qHTS for Inhibitors of the Functional Ribonucleoprotein Complex (vRNP) of Lymphocytic Choriomeningitis Arenaviruses (LCMV): Viability assay - alamar blue signal for LCMV Primary Screen (AID 1347085; calls by dose curve; tested in HEK293 reporter line; further: nearly all actives have a fitted effect of over 80% in size); details: alamar blue viability counter-screen, LCMV vRNP screen cells; series mostly up to 57.5 µM
[4] = molecular target: Nucleoprotein (Lymphocytic choriomeningitis virus (strain Armstrong)) (UniProt P09992); experiment: qHTS for Inhibitors of the Functional Ribonucleoprotein Complex (vRNP) of Lymphocytic Choriomeningitis Arenaviruses (LCMV): LCMV Primary Screen - GLuc reporter signal (AID 1347086); details: LCMV minigenome vRNP cell assay, Gaussia luciferase reporter; series mostly up to 57.5 µM; further: nearly all actives have a fitted effect of over 70% in size
Nucleoprotein (Lymphocytic choriomeningitis virus (strain Armstrong)), sequence (P09992 whole entry, looked up): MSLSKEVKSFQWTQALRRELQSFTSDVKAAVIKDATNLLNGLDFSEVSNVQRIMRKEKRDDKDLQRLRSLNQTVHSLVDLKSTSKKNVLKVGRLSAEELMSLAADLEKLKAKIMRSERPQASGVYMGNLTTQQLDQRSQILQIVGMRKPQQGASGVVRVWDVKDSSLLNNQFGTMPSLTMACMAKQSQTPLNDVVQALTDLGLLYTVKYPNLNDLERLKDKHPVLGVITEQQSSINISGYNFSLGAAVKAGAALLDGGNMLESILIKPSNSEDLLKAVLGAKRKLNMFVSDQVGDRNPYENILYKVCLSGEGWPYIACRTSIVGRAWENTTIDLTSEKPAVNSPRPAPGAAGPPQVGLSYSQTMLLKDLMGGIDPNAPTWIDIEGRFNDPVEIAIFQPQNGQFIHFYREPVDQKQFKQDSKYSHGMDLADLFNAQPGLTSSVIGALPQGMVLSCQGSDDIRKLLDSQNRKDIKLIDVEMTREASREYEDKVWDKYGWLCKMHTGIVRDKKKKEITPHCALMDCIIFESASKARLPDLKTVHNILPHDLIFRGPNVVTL

Measured: Potency

CN1CCN(C2=Nc3ccccc3Sc3ccc(Cl)cc32)CC1
inactive: all assays above

C[C@H](N)C(=O)N[C@@H](C)C(=O)NC1[C@H]2CN(c3nc4c(cc3F)c(=O)c(C(=O)O)cn4-c3ccc(F)cc3F)C[C@@H]12 (stereo not given in full)
inactive: all assays above

Cc1cc(O)c(C(C)C)cc1Cl
inactive: all assays above

CC(NC(CCc1ccccc1)C(=O)O)C(=O)N1C(=O)N(C)CC1C(=O)O (stereo not given)
inactive: all assays above

CC(C)COCC(CN(Cc1ccccc1)c1ccccc1)N1CCCC1 (stereo not given)
inactive: all assays above

CCC1(c2cnc[nH]2)Cc2ccccc2C1
inactive: all assays above

CCCNC(C)(C)COC(=O)c1ccccc1
inactive: all assays above

CN1CCC(=C2c3ccccc3CCc3sccc32)CC1
inactive: all assays above

CCc1cccc2c(CCO)c[nH]c12
inactive: all assays above

C=CC[N+]1([C@H]2C[C@H]3[C@@H]4CC[C@H]5C[C@H](OC(C)=O)[C@@H](N6CCCCC6)C[C@]5(C)[C@H]4CC[C@]3(C)[C@H]2OC(=O)CC)CCCCC1
inactive: all assays above

Cc1ccc(Cl)c(OCC(O)CNC(C)(C)C)c1 (stereo not given)
inactive: all assays above

O=C1Cc2cc(Cl)ccc2N1
inactive: all assays above

CN(C)C(=O)Oc1cccc([N+](C)(C)C)c1
inactive: all assays above

Cc1ccc(Nc2c(F)cccc2Cl)c(CC(=O)O)c1
inactive: all assays above

OCc1ccccc1O
inactive: all assays above

C[C@@]12CCC[C@H]1[C@@H]1CC[C@H]3C[C@@H](O)CC[C@]3(C)[C@H]1CC2
inactive: all assays above

Cc1cc(C(C)(C)C)cc(C)c1CC1=NCCN1
inactive: all assays above

COC(=O)C1=C(C)NC(C)=C(C(=O)OC)C1c1ccccc1[N+](=O)[O-]
inactive: all assays above

CC(Oc1c(Cl)cccc1Cl)C1=NCCN1 (stereo not given)
inactive: all assays above

CCCCC1C(=O)N(c2ccccc2)N(c2ccc(O)cc2)C1=O (stereo not given)
inactive: all assays above

C=CCSCC1Nc2cc(Cl)c(S(N)(=O)=O)cc2S(=O)(=O)N1 (stereo not given)
inactive: all assays above

CN(C)CCN(Cc1cccs1)c1ccccn1
inactive: all assays above

CCN(CC)CCNC(=O)c1cc(Br)c(N)cc1OC
inactive: all assays above

CC1(C)[C@@H]2CC[C@@]1(C)C(=O)C2
inactive: all assays above

OC[C@H]1O[C@@H](O[C@@H]2[C@@H](CO)O[C@](O)(CO)[C@H]2O)[C@H](O)[C@@H](O)[C@H]1O
inactive: all assays above

N[C@@H](Cc1c[nH]c2ccc(O)cc12)C(=O)O
inactive: all assays above

NC(=O)NNc1ccccc1
inactive: all assays above

CC(=O)Oc1ccc(C(c2ccc(OC(C)=O)cc2)c2ccccn2)cc1
inactive: all assays above

O=C(/C=C/c1ccccc1)NCCO
inactive: all assays above

COc1ccccc1N1CCN(CCCNc2cc(=O)n(C)c(=O)n2C)CC1
inactive: all assays above

CCOc1ccc(C(=O)OCCN(CC)CC)cc1
inactive: all assays above

O=c1[nH]sc2cc(Cl)ccc12
inactive: all assays above

O=C(OCc1ccccc1)c1ccc(O)cc1
inactive: all assays above

C[C@H]1NCc2cc(-c3ccc4c(=O)c(C(=O)O)cn(C5CC5)c4c3OC(F)F)ccc21
inactive: all assays above

COc1cccc(N(C)C(=S)Oc2ccc3c(c2)CCCC3)n1
inactive: all assays above

CCOC(=O)C(=O)CCc1ccccc1
inactive: all assays above

CCOC(=O)CN1CCCC1=O
inactive: all assays above

Cn1c(=O)c2c(ncn2CC2OCCO2)n(C)c1=O
inactive: all assays above

OC(CCN1CCCCC1)(c1ccccc1)C1CC2C=CC1C2 (stereo not given)
inactive: all assays above

O=C1O[C@H]([C@@H](O)CO)C(O)=C1O
inactive: all assays above

C#C[C@]1(OC(C)=O)CC[C@H]2[C@@H]3CCC4=C[C@@H](OC(C)=O)CC[C@@H]4[C@H]3CC[C@@]21C
inactive: all assays above

Cc1[nH]c(C)c(Cl)c(=O)c1Cl
inactive: all assays above

NCC(=O)O
inactive: all assays above

CC1(C)S[C@@H]2[C@H](N=CN3CCCCCC3)C(=O)N2[C@H]1C(=O)O
inactive: all assays above

O=C(Oc1cccc2cccnc12)c1ccccc1
inactive: all assays above

O=Cc1ccccc1C=O
inactive: all assays above

COc1cc2c(cc1OC)-c1cc(=Nc3c(C)cc(C)cc3C)n(C)c(=O)n1CC2
inactive: all assays above

O=C(c1cc(O)c(O)c(O)c1)c1ccc(O)c(O)c1O
inactive: all assays above

O=C1NCN(c2ccccc2)C12CCN(CCCC(c1ccc(F)cc1)c1ccc(F)cc1)CC2
inactive: all assays above

CN1CCOC(c2ccccc2)c2ccccc2C1 (stereo not given)
inactive: all assays above

CCOC(=O)C(C#N)=C(c1ccccc1)c1ccccc1
inactive: all assays above

CC(C)Cc1ccc(C(C)C(=O)OCc2ccccn2)cc1 (stereo not given)
inactive: all assays above

CC1=C(C(=O)OC(C)C)C(c2cccc([N+](=O)[O-])c2)C(C(=O)OC2CN(C(c3ccccc3)c3ccccc3)C2)=C(N)N1 (stereo not given)
inactive: all assays above

CCCCCC(=O)O[C@]1(C(C)=O)CC[C@H]2[C@@H]3CCC4=CC(=O)CC[C@]4(C)[C@H]3CC[C@@]21C
inactive: all assays above

CC(C)(Oc1ccc(CCNC(=O)c2ccc(Cl)cc2)cc1)C(=O)O
inactive: all assays above

CCCCN(CCN(CCCC)C(=O)N1CCOCC1)C(=O)N1CCOCC1
inactive: all assays above

O=C(CN1CCN(Cc2ccc3c(c2)OCO3)CC1)N1c2ccccc2Sc2ccccc21
inactive: all assays above

C[C@H]1C[C@H]2[C@@H]3CCC4=CC(=O)C=C[C@]4(C)[C@H]3C(=O)C[C@]2(C)[C@@]1(O)C(=O)CO
inactive: all assays above

Cc1cccc(C)c1NC(=O)CN1CCCC1
inactive: all assays above

CN(C)C(=O)CNC(=O)Cc1ccccc1
inactive: all assays above

C[C@]12CC[C@@H]3c4ccc(O)cc4CC[C@H]3[C@@H]1CCC2=O
inactive: all assays above

CCOc1ccccc1C(N)=O
inactive: all assays above

C#CC1(O)CC[C@H]2[C@@H]3CCC4=CCCC[C@@H]4[C@H]3CC[C@@]21C (stereo not given in full)
inactive: all assays above

Cc1cc(C(C)(C)C)c(O)c(C)c1CC1=NCCN1
inactive: all assays above

CCCCNc1cc(C(=O)O)cc(S(N)(=O)=O)c1Oc1ccccc1
inactive: all assays above

Cc1cc(C(C)(C)C)c(O)c(C(C)(C)C)c1
inactive: all assays above

OC(CN1CCC(Cc2ccc(F)cc2)CC1)c1ccc(Cl)cc1 (stereo not given)
inactive: all assays above

C[C@H](N)[C@H](O)c1cccc(O)c1
inactive: all assays above

CN1C[C@H](C(=O)N[C@]2(C)O[C@@]3(O)[C@@H]4CCCN4C(=O)[C@H](Cc4ccccc4)N3C2=O)C[C@@H]2c3cccc4[nH]cc(c34)C[C@H]21
inactive: all assays above

N[C@H](Cc1c[nH]c2ccccc12)C(=O)O
inactive: all assays above

CCN(CC)CC(=O)OCC(=O)[C@@]1(O)CC[C@H]2[C@@H]3CCC4=CC(=O)CC[C@]4(C)[C@H]3[C@@H](O)C[C@@]21C
inactive: all assays above

COC1=C(OC)C(=O)C(CCCCCCCCCCO)=C(C)C1=O
inactive: all assays above

O=C1C(CCS(=O)c2ccccc2)C(=O)N(c2ccccc2)N1c1ccccc1 (stereo not given)
inactive: all assays above

COc1ccc2[nH]c(S(=O)Cc3ncc(C)c(OC)c3C)nc2n1 (stereo not given)
inactive: all assays above

CCOCC(O)COc1ccc(NC(=O)CC[S+](C)C)cc1 (stereo not given)
inactive: all assays above

CCC1NC(=O)c2cc(S(N)(=O)=O)c(Cl)cc2N1 (stereo not given)
inactive: all assays above

N=C(N)c1ccc(OCCCOc2ccc(C(=N)N)cc2)cc1
inactive: all assays above

CN1CCC(N(Cc2cccs2)c2ccccc2)CC1
inactive: all assays above

CCN(CC)CCOC(=O)C1(c2ccccc2)CCCC1
inactive: all assays above

CN1CCC(OC(c2ccccc2)c2ccccc2)CC1
inactive: all assays above

CCC(C(=O)OCCN1CCOC(c2ccccc2)C1C)c1ccccc1 (stereo not given)
inactive: all assays above

O=C(CCCCCCCCC#CI)Oc1ccccc1
inactive: all assays above

CC(C)C(=O)Nc1cccc(C2CN3CCSC3=N2)c1 (stereo not given)
inactive: all assays above

CC1(C)OC(=O)Nc2ccc(Br)cc21
inactive: all assays above

Cc1c(N)cccc1C(F)(F)F
inactive: all assays above

CCCCN(CCCC)CCC(O)c1cc2c(Cl)cc(Cl)cc2c2cc(C(F)(F)F)ccc12 (stereo not given)
inactive: all assays above

CN(C)CCN(Cc1ccccc1)c1ccccn1
inactive: all assays above

CC(=O)CCC(=O)O
inactive: all assays above

Cc1cc(=O)oc2cc(O)ccc12
inactive: all assays above

CCN(CC)CCSC(=O)C(c1ccccc1)c1ccccc1
inactive: all assays above

NS(=O)(=O)c1cc2c(cc1Cl)CN(C1CCCCC1)C2=O
inactive: all assays above

CC(=O)Oc1ccc(C2(c3ccc(OC(C)=O)cc3)C(=O)Nc3ccccc32)cc1
inactive: all assays above

CC(CC1c2ccccc2CCc2ccccc21)CN(C)C (stereo not given)
inactive: all assays above

C#C[C@]1(OC(C)=O)CC[C@H]2[C@@H]3CCC4=C/C(=N/O)CC[C@@H]4[C@H]3CC[C@@]21CC
inactive: all assays above

O=C(NCCc1c[nH]c2ccccc12)c1cccnc1
inactive: all assays above

C=C1c2cccc(O)c2C(O)=C2C(=O)[C@]3(O)C(O)=C(C(N)=O)C(=O)[C@@H](N(C)C)[C@@H]3[C@@H](O)[C@H]12
inactive: all assays above

CCOC(=O)N1CCC(Nc2ccc(Cl)cc2N)CC1
inactive: all assays above

O=S1(=O)OC(c2ccc(O)cc2)(c2ccc(O)cc2)c2ccccc21
inactive: all assays above

CCCCC(=O)O[C@]1(C(=O)CO)CC[C@H]2[C@@H]3CCC4=CC(=O)CC[C@]4(C)[C@H]3[C@@H](O)C[C@@]21C
inactive: all assays above

CN(C)CCN1C(=O)c2ccccc2N(C)c2ccccc21
inactive: all assays above

Cn1c(=O)c2c(ncn2C)n(C)c1=O
inactive: all assays above

C[N+]1(CC2COC(c3ccccc3)(C3CCCCC3)O2)CCCCC1 (stereo not given)
inactive: all assays above

Cc1sccc1Br
inactive: all assays above

O=C1CC2(CCCC2)CC(=O)N1CCNCC1COc2ccccc2O1 (stereo not given)
inactive: all assays above

O=C(Nc1ccc([N+](=O)[O-])cc1)Nc1ccc([N+](=O)[O-])cc1
inactive: all assays above

CC(C)(C)C(=O)OCOC(=O)C1N2C(=O)CC2S(=O)(=O)C1(C)C (stereo not given)
inactive: all assays above

C[C@@H]1C[C@H]2[C@@H]3C[C@H](F)C4=CC(=O)C(Cl)=C[C@]4(C)[C@@]3(F)[C@@H](O)C[C@]2(C)[C@@]1(O)C(=O)CO
inactive: all assays above

NNc1nnc(NN)c2ccccc12
inactive: all assays above

CCC(C)(C)c1ccc(CC(C)CN2C[C@@H](C)O[C@@H](C)C2)cc1 (stereo not given in full)
inactive: all assays above

N[C@H](C(=O)O)[C@@H](O)c1ccc(O)c(O)c1
inactive: all assays above

Cc1ccc(C(=O)Nc2ccc(S(=O)(=O)O)c3cc(S(=O)(=O)O)cc(S(=O)(=O)O)c23)cc1NC(=O)c1cccc(NC(=O)Nc2cccc(C(=O)Nc3cc(C(=O)Nc4ccc(S(=O)(=O)O)c5cc(S(=O)(=O)O)cc(S(=O)(=O)O)c45)ccc3C)c2)c1
inactive: all assays above

Nc1ccc2c(c1)CN1C(=O)c3ccccc3C1=N2
inactive: all assays above

C1CCN2C[C@@H]3C[C@@H](CN4CCCC[C@@H]34)[C@H]2C1
inactive: all assays above

NCCNc1cccc2ccccc12
inactive: all assays above

O=[N+]([O-])c1nccn1CO[C@@H](CO)[C@H](O)CO
inactive: all assays above

C[C@]12CCC(=O)C=C1CC[C@@H]1[C@@H]2[C@@H](O)C[C@@]2(C)[C@H]1CC[C@]2(O)C(=O)CO
inactive: all assays above

NS(=O)(=O)c1cc2c(cc1Cl)NC(CSCc1ccccc1)=NS2(=O)=O
inactive: all assays above

O=C(COc1ccc(Cl)cc1)N1CCN(Cc2ccc3c(c2)OCO3)CC1
inactive: all assays above

CN(C)C(=O)Nc1ccc(Cl)c(Cl)c1
inactive: all assays above
